Inconclusive results are not listed. Calls of active or inactive are those of the source. The calls were made as follows: active = hit-call score of the fitted dose curve at least 0.9, where 1 is the maximum; inconclusive = response in the unintended direction; inactive = score below 0.9.

Test [1] in a line: TOX21_p53_BLA_p2_viability: Viability Assessment in the Tox21 HCT-116 p53 Agonism Beta-lactamase Assay, Phase 2 (AID 2283591).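 Also: compound exposure lasted 16 h at 37 °C; actives lower the ATP signal meaning cytotoxicity.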 The essentials: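 Cytotoxicity readout: CellTiter-Glo ATP luminescence, 30 min at room temperature, after the beta-lactamase read. Cells were HCT116 exposed 16 h at 37C to compounds pin-transferred at 217-fold dilution from DMSO stocks.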
For test [2], the target named is Cellular tumor antigen p53 (Homo sapiens) (UniProt P04637). As to the kind of experiment: TOX21_p53_BLA_p2_ratio: Tox21 HCT-116 p53 Agonism Beta-lactamase Assay, Ratio, Phase 2 (AID 2283592). The method in brief: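 HCT116 p53-bla; 4000 cells/well; 5 h pre-incubation; cpd in DMSO, 217-fold dilution; 16 h 37C/5% CO2; CCF4-AM 2 h RT; Ex 405, Em 460/530 ratio; DMSO = baseline; positive fitting direction.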
Cellular tumor antigen p53 (Homo sapiens), sequence (P04637 whole entry, looked up): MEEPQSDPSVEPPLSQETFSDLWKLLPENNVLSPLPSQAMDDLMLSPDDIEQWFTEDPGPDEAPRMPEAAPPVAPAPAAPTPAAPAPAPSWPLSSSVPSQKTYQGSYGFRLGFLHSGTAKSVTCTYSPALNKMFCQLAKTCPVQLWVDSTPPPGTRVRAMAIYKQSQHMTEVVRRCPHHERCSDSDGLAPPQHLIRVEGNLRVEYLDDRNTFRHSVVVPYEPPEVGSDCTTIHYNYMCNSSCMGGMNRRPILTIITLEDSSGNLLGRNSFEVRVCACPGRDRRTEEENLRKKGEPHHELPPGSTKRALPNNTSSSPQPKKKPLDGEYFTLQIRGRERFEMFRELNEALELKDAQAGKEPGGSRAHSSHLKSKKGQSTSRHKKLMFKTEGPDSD

For test [3] the target is unchanged. As to the kind of experiment: TOX21_p53_BLA_p3_ratio: Tox21 HCT-116 p53 Agonism Beta-lactamase Assay, Ratio, Phase 3 (AID 2283596). The essentials:
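HCT116 p53-bla cells (4000/well) given compound in DMSO (217-fold dilution) after 5 h, incubated 16 h at 37C. CCF4-AM substrate 2 h at room temperature; 460/530 nm emission ratio, gain fitted against DMSO.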

A short description of test [4]: TOX21_p53_BLA_p4_viability: Viability Assessment in the Tox21 HCT-116 p53 Agonism Beta-lactamase Assay, Phase 4 (AID 2283597).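 Also: hits lower the luminescence signal meaning cytotoxicity.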 The method in brief: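 Cells plated, 5 h pre-incubation; DMSO compounds pinned (217-fold dilution); 16 h, 37C/5% CO2; CCF4-AM 2 h RT; CellTiter-Glo 30 min RT; luminescence read.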
The target of test [5] is Cellular tumor antigen p53 (Homo sapiens) (UniProt P04637). Briefly: TOX21_p53_BLA_p5_ratio: Tox21 HCT-116 p53 Agonism Beta-lactamase Assay, Ratio, Phase 5 (AID 2283599). The method in brief: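 Beta-lactamase reporter ratio (blue 460 nm over green 530 nm, 405 nm excitation) after 2 h CCF4-AM loading, in HCT-116 cells exposed 16 h at 37 C to compounds pinned at 217-fold dilution. Increases relative to DMSO baseline scored.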

Test [6] is described as follows: TOX21_p53_BLA_p5_viability: Viability Assessment in the Tox21 HCT-116 p53 Agonism Beta-lactamase Assay, Phase 5 (AID 2283600). The method in brief: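 4000 cells/well; 5 h pre-incubation; DMSO compounds pin-transferred, 217-fold dilution; 16 h, 37C/5% CO2; CCF4-AM 2 h RT; CellTiter-Glo 30 min RT; luminescence.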
The target of test [7] is Cellular tumor antigen p53 (Homo sapiens) (UniProt P04637). As to the kind of experiment: TOX21_p53_BLA_p4_ratio: Tox21 HCT-116 p53 Agonism Beta-lactamase Assay, Ratio, Phase 4 (AID 2283601). The method in brief: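 Signal is the blue/green (460nm/530nm) ratio of cleaved versus uncleaved CCF4-AM substrate, read after 2 h substrate loading. Cells were HCT116 carrying the p53-responsive beta-lactamase reporter, dosed 16 h at 37C, 5% CO2; CellTiter-Glo measured in parallel.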

In the next test the target is PGR (gene 5241) (UniProt P06401). Briefly: TOX21_PR_BLA_Followup_Antagonist_ratio: Tox21 HEK293 Progesterone Receptor (PR) Antagonism Beta-lactamase Follow-Up Assay, Ratio (AID 2283934). The essentials:
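PR-UAS-bla HEK293T cells in medium with 2% charcoal-stripped FBS were treated with compounds plus 1 nM (final) promegestone (R5020) for 16 hr at 37C. LiveBLAzer B/G FRET substrate was then added for 2 h at room temperature; signal is cleaved/uncleaved substrate ratio versus DMSO.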

Test [8] can be described thus: TOX21_PR_BLA_Followup_Agonist_viability: Viability Assessment in the Tox21 HEK293 Progesterone Receptor (PR) Agonism Beta-lactamase Follow-Up Assay (AID 2283935).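 Also: signal loss means lower viability so actives are cytotoxic.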 The method in brief: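 PR-UAS-bla HEK293T cells in 2% charcoal-stripped FBS medium, compound added after 6 hr plating, 16 hr at 37C/5% CO2. After bla FRET read, CellTiter-Glo added; luminescence read after 30 min at room temperature; signal loss marks cytotoxicity.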

Test [9] in a line: TOX21_PR_BLA_Followup_Antagonist_viability: Viability Assessment in the Tox21 HEK293 Progesterone Receptor (PR) Antagonism Beta-lactamase Follow-Up Assay (AID 2283936).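 Also: hits lower the luminescence signal meaning cytotoxicity.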 The essentials: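 PR-UAS-bla HEK293T cells (3,000/well, 2% charcoal-stripped FBS) given compound plus R5020 agonist, 16 h at 37C. CellTiter-Glo added after bla read, 30 min at room temperature; luminescence loss indicates cytotoxicity.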

Test [10] can be described thus: TOX21_PR_LUC_Followup_Agonist_viability: Viability Assessment in the Tox21 HEK293 Progesterone Receptor (PR) Agonism Luciferase Follow-Up Assay (AID 2283941).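 Also: loss of signal means cytotoxicity so actives lower viability.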 The essentials: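 HEK293-PR-A-luc cells, pre-cultured 5 days in 10% charcoal-stripped FBS, were seeded at 3,000 cells/well, rested 5 h at 37C, then given compound in DMSO for 16 h at 37C. Cellular ATP was read by CellTiter-Glo luminescence; signal loss indicates cytotoxicity.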

PGR (gene 5241), sequence (P06401 whole entry, looked up): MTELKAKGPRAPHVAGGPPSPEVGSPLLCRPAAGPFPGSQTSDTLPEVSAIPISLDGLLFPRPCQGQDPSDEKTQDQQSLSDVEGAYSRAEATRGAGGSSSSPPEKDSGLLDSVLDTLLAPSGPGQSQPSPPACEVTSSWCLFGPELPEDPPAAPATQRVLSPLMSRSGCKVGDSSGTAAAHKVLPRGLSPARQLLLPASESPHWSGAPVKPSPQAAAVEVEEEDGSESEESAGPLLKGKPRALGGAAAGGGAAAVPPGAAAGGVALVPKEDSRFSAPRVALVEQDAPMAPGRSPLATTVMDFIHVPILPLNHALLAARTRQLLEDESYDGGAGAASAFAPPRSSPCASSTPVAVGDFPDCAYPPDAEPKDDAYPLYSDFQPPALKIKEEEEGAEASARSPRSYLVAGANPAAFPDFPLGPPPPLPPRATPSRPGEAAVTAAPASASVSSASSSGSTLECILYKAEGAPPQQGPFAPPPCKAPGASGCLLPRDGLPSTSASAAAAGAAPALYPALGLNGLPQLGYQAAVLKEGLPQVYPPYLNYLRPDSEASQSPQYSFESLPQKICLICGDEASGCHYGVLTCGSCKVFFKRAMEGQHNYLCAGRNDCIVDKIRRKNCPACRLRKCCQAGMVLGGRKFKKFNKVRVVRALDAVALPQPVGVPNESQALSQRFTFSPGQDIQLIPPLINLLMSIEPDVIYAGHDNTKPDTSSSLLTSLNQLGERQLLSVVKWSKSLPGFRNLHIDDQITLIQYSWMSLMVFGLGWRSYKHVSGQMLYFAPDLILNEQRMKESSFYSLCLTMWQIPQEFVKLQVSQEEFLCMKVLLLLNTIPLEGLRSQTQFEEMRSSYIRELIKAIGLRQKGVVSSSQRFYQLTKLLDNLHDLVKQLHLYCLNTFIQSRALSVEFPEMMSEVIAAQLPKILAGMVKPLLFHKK

As to `CCN(CC)C(C)=O`, the call in [1], in test [2], in test [3], in [4], in test [5] and in test [6] was inactive. Further, the result in test [7] was inactive.
As for `CCN(CC)CCOCCOC(=O)C(CC)(CC)c1ccccc1`, the outcome in test [1], in test [2], in test [3], in [4], in [5] and in test [6] was inactive. Further, in test [7], the result was inactive.
Take `CCOC(=O)c1cccc(N)c1`: the molecule was called inactive in test [1], in test [2], in [3], in test [4], in test [5] and in [6]. Further, the outcome in [7] was inactive.
As for `CCOC(=O)OC(C)OC1=C(C(=O)Nc2ccccn2)N(C)S(=O)(=O)c2ccccc21` (stereo unspecified), the outcome in test [1], in test [2], in [3], in test [4], in test [5] and in [6] was inactive. Moreover, the outcome in [7] was inactive.
In the case of `Cc1cc(NS(=O)(=O)c2ccc(N)cc2)nc(C)n1`, the call in test [1], in [2], in [3], in test [4], in test [5] and in [6] was inactive. In test [7], the outcome was inactive.
In the case of `O=[N+]([O-])c1ccc2ncccc2c1`, the outcome in test [1], in test [2], in test [3], in test [4], in test [5] and in test [6] was inactive. Moreover, in [7], the result was inactive.
Turning to `CC(Cl)C(Cl)Cl` (stereo unspecified), the result in [1], in test [2], in test [3], in test [4], in [5] and in test [6] was inactive. Moreover, in test [7], the outcome was inactive.
For `COc1ccc(CCNC[C@H](O)c2ccc(O)cc2)cc1OC`, the molecule was classed as inactive in test [1], in [2], in test [3], in test [4], in [5] and in [6]. Further, the result in [7] was inactive.
Take `Cc1cc(N)c2ccccc2[n+]1CCCCCCCCCC[n+]1c(C)cc(N)c2ccccc21`: the result in test [1], in [2], in test [3], in [4], in test [5] and in [6] was inactive. Also, the result in test [7] was inactive.
As to `CC(=O)O[C@@H]1C(=O)O[C@@H]2[C@H]1OC(=O)[C@@H]2OC(C)=O`, the molecule was classed as inactive in test [1], in test [2], in test [3], in test [4], in test [6] and in test [7]. For the same molecule, the half-maximal activity concentration (AC50) (commonly the midpoint of the concentration-response curve, whichever way the signal moves) in [5] is 36.7 µM (active).
Take `c1ccc(CN(CC2=NCCN2)c2ccccc2)cc1`: the outcome in [1], in [2], in test [3], in [4], in [5] and in test [6] was inactive. For the same molecule, in test [7], the result was inactive.
Take `S=C1NC=NC2N=CNC12` (stereo unspecified): the AC50 in test [1] is 2.15 µM (active); in [2] it was 7.37 µM (active); in [3] it was 7.71 µM (active); in test [4], 2.3 µM (active); in [5], 6.33 µM (active); in [7] it was 8.02 µM (active). Besides, the outcome in test [6] was inactive.
With `NS(=O)(=O)c1cc2c(cc1Cl)NC(C1CC3C=CC1C3)NS2(=O)=O` (stereo unspecified), the molecule was called inactive in test [1], in [2], in [3], in test [4], in test [5] and in [6]. In addition, in [7], the outcome was inactive.
In the case of `CC(C)[N+]1(C)[C@@H]2CC[C@H]1CC(OC(=O)C(CO)c1ccccc1)C2` (stereo partly specified), the call in test [1], in test [2], in [3], in test [4], in test [5] and in test [6] was inactive. Also, in [7], the outcome was inactive.
Take `OCCN1CCN(CCCN2c3ccccc3Sc3ccc(Cl)cc32)CC1`: the call in test [1], in test [2], in test [3], in test [5], in test [6] and in test [7] was inactive. The concentration at half-maximal activity (AC50) in test [4] is 15.8 µM (active).
For the molecule `CC(C)C(O)C(C)(C)CO` (stereo unspecified), the molecule was classed as inactive in [1], in test [2], in [3], in [4], in test [5] and in test [6]. Besides, the result in test [7] was inactive.
For `N#CCC(=O)NN`, the molecule was called inactive in test [1], in test [2], in test [3], in test [4], in test [5] and in test [6]. Also, the outcome in test [7] was inactive.
With `CCCOC(=O)C(C)O` (stereo unspecified), the molecule was called inactive in [1], in [2], in test [3], in test [4], in test [5] and in test [6]. Also, the outcome in test [7] was inactive.
Take `NCCNCCNCCN`: the molecule was called inactive in test [1], in [2], in [3], in test [4], in [5] and in test [6]. Also, the result in [7] was inactive.
As to `S=C1SCN(Cc2ccccc2)CN1Cc1ccccc1`, the molecule was called inactive in test [1], in test [2], in [3], in test [4], in [5] and in test [6]. For the same molecule, the outcome in [7] was inactive.
`NCCNCCO`: the result in test [1], in test [2], in test [3], in test [4], in test [5] and in test [7] was inactive.
Consider `c1ccc2c(c1)CCc1ccccc1N2`, for which the call in test [1], in test [2], in [3], in [4], in [5] and in test [7] was inactive. In addition, the outcome (with PGR (gene 5241); in test [8]; in test [9]; in test [10]) was inactive.
Take `CCC(=O)Oc1ccc2c(c1)CC[C@@H]1[C@@H]2CC[C@]2(C)[C@@H](OC(=O)CC)CC[C@@H]12`: the result in test [1], in [2], in test [3], in test [4] and in test [6] was inactive.
Regarding `CCC(=O)c1c(O)cc(O)cc1O`, the result in [1], in test [2], in test [3], in test [4], in test [5] and in test [7] was inactive.
With `Cc1cccc(C)c1NC(=O)C(C)N` (stereo unspecified), the outcome in test [1], in [2], in test [3], in [4], in test [5] and in test [7] was inactive.
For `CC(=O)N[C@H]1[C@H]([C@H](O)[C@H](O)CO)OC(C(=O)O)=C[C@@H]1N=C(N)N`, the call in test [1], in test [2], in [3], in test [4], in test [6] and in [7] was inactive.
For the molecule `Cc1ccccc1OCC1CO1` (stereo unspecified), the result in test [1], in [2], in [3], in test [4], in test [6] and in test [7] was inactive.
Consider `CNCC[C@@H](Oc1ccccc1C)c1ccccc1`, for which the molecule was classed as inactive in test [1], in test [2], in test [3], in test [4], in test [5] and in test [7].

The record behind these values is PubChem BioAssay (EPA / NIEHS).
